Screening data from PubChem BioAssay.
Pf apPOL inh = Pf-apPOL inhibitors, biochemical, fluorescence | Recombinant Pf-apPOL, molecular beacon fluorescence, 1.5 h | inhibition, % at 10 µM | 210,000 tested, 0.25% active | AID 1794808, 2022
mHTT CaM bind = mutant huntingtin-calmodulin interaction inhibitors – biochemical, AlphaScreen, primary screen | P42858 | AlphaScreen His-mHTT/GST-CaM binding, luminescence | inhibition, % at 15 µM | 190,000 tested, 3.6% active | AID 1671202, 2021;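 also: 0% = both proteins with DMSO and 100% = one protein alone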
Target sequence (P42858 whole entry, looked up, stated change not applied): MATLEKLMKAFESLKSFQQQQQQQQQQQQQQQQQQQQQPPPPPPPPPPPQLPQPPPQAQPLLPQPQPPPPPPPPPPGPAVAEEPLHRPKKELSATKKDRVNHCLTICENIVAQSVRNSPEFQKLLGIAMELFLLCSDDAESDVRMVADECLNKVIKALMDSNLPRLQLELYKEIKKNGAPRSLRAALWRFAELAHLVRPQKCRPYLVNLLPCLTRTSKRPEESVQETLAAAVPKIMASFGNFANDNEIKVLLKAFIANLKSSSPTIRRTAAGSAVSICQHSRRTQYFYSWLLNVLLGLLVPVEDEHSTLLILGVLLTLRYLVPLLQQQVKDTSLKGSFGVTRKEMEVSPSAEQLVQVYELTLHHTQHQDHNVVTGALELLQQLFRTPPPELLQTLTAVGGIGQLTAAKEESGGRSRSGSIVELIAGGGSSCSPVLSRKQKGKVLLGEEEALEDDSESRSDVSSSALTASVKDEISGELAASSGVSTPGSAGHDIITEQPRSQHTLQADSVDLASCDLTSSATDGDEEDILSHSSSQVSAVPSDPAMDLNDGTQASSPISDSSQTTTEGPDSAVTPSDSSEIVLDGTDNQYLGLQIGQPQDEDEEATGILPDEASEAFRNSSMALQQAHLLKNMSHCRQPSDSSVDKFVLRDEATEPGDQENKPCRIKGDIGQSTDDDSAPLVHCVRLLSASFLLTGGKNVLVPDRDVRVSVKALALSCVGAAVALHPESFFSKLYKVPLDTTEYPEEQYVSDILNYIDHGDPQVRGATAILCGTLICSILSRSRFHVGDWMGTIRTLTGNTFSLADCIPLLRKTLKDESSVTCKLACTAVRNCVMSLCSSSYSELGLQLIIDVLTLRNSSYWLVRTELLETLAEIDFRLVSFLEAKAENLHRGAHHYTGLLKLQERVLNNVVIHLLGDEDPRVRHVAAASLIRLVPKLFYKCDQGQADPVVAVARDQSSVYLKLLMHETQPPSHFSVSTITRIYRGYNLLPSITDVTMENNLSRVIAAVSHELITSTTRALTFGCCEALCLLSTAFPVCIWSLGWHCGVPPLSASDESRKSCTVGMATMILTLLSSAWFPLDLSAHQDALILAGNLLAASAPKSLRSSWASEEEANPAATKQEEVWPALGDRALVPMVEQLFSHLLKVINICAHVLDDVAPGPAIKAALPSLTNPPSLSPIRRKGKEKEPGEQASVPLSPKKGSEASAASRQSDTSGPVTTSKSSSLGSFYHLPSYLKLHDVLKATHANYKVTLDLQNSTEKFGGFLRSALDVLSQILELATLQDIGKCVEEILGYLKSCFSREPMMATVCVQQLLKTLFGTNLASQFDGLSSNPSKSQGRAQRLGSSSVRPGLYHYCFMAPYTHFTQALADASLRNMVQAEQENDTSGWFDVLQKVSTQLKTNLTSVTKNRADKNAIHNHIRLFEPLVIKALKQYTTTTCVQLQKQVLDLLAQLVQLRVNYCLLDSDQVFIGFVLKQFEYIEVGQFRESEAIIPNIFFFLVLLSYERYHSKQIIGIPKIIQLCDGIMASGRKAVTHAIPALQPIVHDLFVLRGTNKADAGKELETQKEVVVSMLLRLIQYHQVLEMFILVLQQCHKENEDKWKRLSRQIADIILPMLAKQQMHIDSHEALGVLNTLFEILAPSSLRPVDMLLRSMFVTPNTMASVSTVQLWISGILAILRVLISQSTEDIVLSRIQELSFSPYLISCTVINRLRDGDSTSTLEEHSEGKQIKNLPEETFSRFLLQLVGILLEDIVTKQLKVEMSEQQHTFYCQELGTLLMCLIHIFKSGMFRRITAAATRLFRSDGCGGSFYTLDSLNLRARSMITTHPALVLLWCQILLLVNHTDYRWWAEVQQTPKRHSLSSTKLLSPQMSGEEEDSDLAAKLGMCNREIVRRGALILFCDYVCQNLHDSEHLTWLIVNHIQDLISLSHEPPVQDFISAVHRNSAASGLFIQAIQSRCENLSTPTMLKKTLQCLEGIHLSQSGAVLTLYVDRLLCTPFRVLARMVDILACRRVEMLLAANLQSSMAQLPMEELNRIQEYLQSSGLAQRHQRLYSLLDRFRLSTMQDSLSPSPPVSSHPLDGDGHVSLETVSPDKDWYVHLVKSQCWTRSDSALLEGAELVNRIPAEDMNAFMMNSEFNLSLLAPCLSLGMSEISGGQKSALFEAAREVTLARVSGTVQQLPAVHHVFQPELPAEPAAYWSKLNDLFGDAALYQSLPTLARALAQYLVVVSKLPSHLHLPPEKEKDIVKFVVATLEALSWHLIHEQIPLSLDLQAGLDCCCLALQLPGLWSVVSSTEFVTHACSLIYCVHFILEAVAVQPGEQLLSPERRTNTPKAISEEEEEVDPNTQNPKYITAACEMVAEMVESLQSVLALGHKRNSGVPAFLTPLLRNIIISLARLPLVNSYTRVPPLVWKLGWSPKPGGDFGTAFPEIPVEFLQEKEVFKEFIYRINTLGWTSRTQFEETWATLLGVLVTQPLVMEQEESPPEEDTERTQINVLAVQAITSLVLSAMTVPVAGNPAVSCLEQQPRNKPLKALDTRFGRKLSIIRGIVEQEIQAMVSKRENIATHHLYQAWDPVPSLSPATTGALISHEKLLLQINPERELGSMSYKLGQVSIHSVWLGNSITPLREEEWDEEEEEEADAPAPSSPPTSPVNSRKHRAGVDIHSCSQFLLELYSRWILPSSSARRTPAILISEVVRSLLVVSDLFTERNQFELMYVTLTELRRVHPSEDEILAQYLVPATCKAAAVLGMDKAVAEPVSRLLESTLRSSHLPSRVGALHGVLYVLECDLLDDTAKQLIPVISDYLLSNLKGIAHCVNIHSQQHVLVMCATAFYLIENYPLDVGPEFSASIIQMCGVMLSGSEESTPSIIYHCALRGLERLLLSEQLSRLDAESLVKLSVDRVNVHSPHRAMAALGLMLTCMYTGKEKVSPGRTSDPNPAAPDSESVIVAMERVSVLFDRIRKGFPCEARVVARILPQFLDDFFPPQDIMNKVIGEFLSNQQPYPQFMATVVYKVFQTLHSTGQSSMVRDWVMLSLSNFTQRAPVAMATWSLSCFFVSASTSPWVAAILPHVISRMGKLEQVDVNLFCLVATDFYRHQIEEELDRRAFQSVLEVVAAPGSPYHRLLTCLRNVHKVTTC
Active calls of the source: *; nt = not tested or not shown; ! = a repeat was not active. Only some compounds are listed: those with a hit (about 3.5% of all), similar ones and a draw of the others. Rule as the data show it: active = inhibition above about 50%; inactive = the rest.

SMILES	Pf apPOL inh	mHTT CaM bind
C=CCc1cc(/C=C2/C(=O)N(c3ccccc3)N=C2C)cc(OCC)c1O	8	49
Oc1c(C(Nc2ccccn2)c2ccc3c(c2)OCO3)ccc2cccnc12 (stereo not drawn)	-6	99*
NC(=O)c1ccc(-c2ncc3c(n2)-c2ccsc2SC3)cc1	-11	nt
O=C(NCc1ccc(Cl)cc1)C1CCN(c2cncnc2N2CCCC2)CC1	-4	70*
COc1ccc(C2Nc3c(cccc3C(F)(F)F)C3C=CCC32)cc1[N+](=O)[O-] (stereo not drawn)	-9	38
Cc1ccc(C)c(C(C)Sc2ncccc2C(=O)O)c1 (stereo not drawn)	1	nt
Cc1c(Cl)cccc1-c1ccc(C(=O)Nc2ccccn2)o1	-16	-4
CCc1ccccc1NC(=O)N1CC2CCCN2c2ccccc21 (stereo not drawn)	-1	79*
Cc1ccc(OCCCCN(C)C)cc1C	1	1
O=C(NNC(=O)c1ccc(Cl)cc1)C(=O)NNC(=O)c1ccc(Cl)cc1	90*	nt
Cc1ccc(CNC(=O)C2CCCN(c3ccncc3)C2)cc1 (stereo not drawn)	-3	-14
CCOc1ccc(NC(=O)N2CCCN(c3ncccc3-c3nc(C4CC4)no3)CC2)cc1	3	2
N#CCC[C@H]1CC[C@]2(CCCN(Cc3ccc(Br)cc3)C2)O1	-9	89*
COc1cc(/C=C2\NC(=O)NC2=O)cc(Cl)c1OCc1cccc(C(=O)O)c1	-4	6
COCCN=C1Nc2ccccc2NC12CCCN(C(=O)c1cc(-c3ccccc3)n[nH]1)C2 (stereo not drawn)	-4	67*
O=C(CSc1ccc(Sc2ccc(SCC(=O)NC3CC3)cc2)cc1)NC1CC1	-6	-7
Cc1cc(NC(=O)c2ccc(C(=O)Nc3cc(C)on3)nc2)no1	0	-6
CC(=O)NCC(=O)NC(C(=O)Nc1ccc2c(c1)OCO2)c1ccc(C)cc1 (stereo not drawn)	-4	5
COc1ccc(-c2nnc(Nc3ccc(OC)c(C(N)=O)c3)c3ccccc23)cc1	-5	60*
Cc1cccc(CN2CCc3c(cc(C(=O)NCc4ccco4)n3C)C2)c1	-4	57*
O=C(Nc1ccc(F)c(Cl)c1)N1CC2CCCN2c2ccccc21 (stereo not drawn)	-3	4
COc1ccc(C2C(C#N)=C(N)Oc3n[nH]c(-c4ccc(OC)c(OC)c4)c32)cc1O (stereo not drawn)	-1	10
N#CC1=C(N)Oc2n[nH]c(-c3ccc(F)cc3)c2C1c1cccc(F)c1 (stereo not drawn)	-4	12
C=CCNC(=O)c1c[nH]c2ccc(S(=O)(=O)N(C)c3ccc(Cl)cc3F)cc2c1=O	-5	7
O=C1Nc2ccc(Cl)cc2/C1=C/c1ccccc1	0	65*
SMILES	Pf apPOL inh	mHTT CaM bind
CCc1ccccc1NC(=O)Cn1ccc2c(=O)[nH]ccc21	30	23
COc1cccc(N=Cc2ccc(O)c3c2OC(N)=C(C#N)C3c2ccccc2[N+](=O)[O-])c1 (stereo not drawn)	-4	95*
Cc1ccc(-c2c(C(=O)NCc3ccccc3)oc(=O)c3ccccc23)cc1	3	-5
Cn1nc(C(=O)NCc2ccccc2)c2c1CCN(C(=O)c1ccccc1Cl)C2	-10	34
O=[N+]([O-])C(/C=C(\Cl)[N+](=O)[O-])=C1N(c2ccccc2)CCN1c1ccccc1	-4	30
Cc1nnsc1C(=O)NCC1CCN(Cc2ccco2)CC1	-4	-9
CCC(=O)Nc1ccccc1Cl	0	-10
CCOc1ccc(C(O)=C2C(=O)C(=O)N(c3nnc(C)s3)C2c2ccc([N+](=O)[O-])cc2)cc1 (stereo not drawn)	7	17
CC1Cc2ccccc2N1C(=O)c1ccc2nc(N3C(=O)CCC3=O)sc2c1 (stereo not drawn)	-5	52*
Brc1cccc(-c2noc(CSc3nccn3-c3ccccc3)n2)c1	0	63*
COc1ccccc1CNC(=O)c1ccc2[nH]c3c(c2c1)CN(C(C)=O)CC3	-2	28
O=C1CC(N2CCN(c3ncccn3)CC2)C(=O)N1c1ccc(I)cc1 (stereo not drawn)	-8	8
CCOc1ccc(CNC(=O)C2CCN(Cc3cn(C)c4ccc(OC)cc34)CC2)cc1	-2	5
CCCCOc1ccc(-c2[nH]ncc2Oc2ccccc2)c(O)c1	-10	93*
O=C1CC(c2ccccc2)C2=C(CC(c3ccccc3)CC2=O)N1 (stereo not drawn)	-2	-1
Cc1cccc(NC(c2cccc(F)c2)c2ccc3cccnc3c2O)n1 (stereo not drawn)	-44	99*
CCc1cc(C2CCCN2Cc2cc(OC)cc(OC)c2)on1 (stereo not drawn)	-3	0
Cc1noc(C)c1CC(=O)N1CCCn2cc(-c3ccccc3)nc21	6	53*
COc1ccc(Oc2coc3cc(OC(=O)c4ccccc4)ccc3c2=O)cc1	-3	-2
COc1ccc(N2C(=O)C3CCCN3C2c2ccc(Cl)cc2)cc1Cl (stereo not drawn)	-3	2
CCC(=O)NC(c1ccc(OC)c(OC)c1)c1cc([N+](=O)[O-])c2cccnc2c1O (stereo not drawn)	20	100*
CC(C)(C)c1noc(-c2cc3n(n2)CC(c2ccc(Cl)cc2)OC3)n1 (stereo not drawn)	-3	2
COc1ccc2[nH]c3c(c2c1)CC(C)NC3=O (stereo not drawn)	-3	1
COc1ccc(NC(=O)C2CCN(c3cc(N4CCCC4)ncn3)CC2)cc1Cl	-6	54*
COc1ccc(C(=O)Nc2ccc(N3CCOCC3)cc2)cc1	-3	5
SMILES	Pf apPOL inh	mHTT CaM bind
O=C(CN(c1ccccc1)S(=O)(=O)c1ccc(Cl)cc1)Nc1ccc2c(c1)OCO2	-2	11
Cc1nonc1NCn1cnc2c1c(=O)n(C)c(=O)n2C	-8	-6
COc1ccc2nc(-c3cccc(NC(=O)COc4ccc(C(C)=O)cc4OC)c3)cn2n1	-9	64*
CC(C)(C)n1nc2c(c1NC(=O)c1ccco1)CS(=O)C2 (stereo not drawn)	6	2
CCN(CC)Cc1c(O)ccc2c1OC(=Cc1ccc(Br)cc1)C2=O	-114	58*
CCN1C(=O)C(C)(C(=O)Nc2ccc3c(c2)OCCO3)Oc2cccnc21 (stereo not drawn)	-3	0
CC(=O)N1CCc2[nH]c3ccc(C(=O)NCc4ccc(N5CCOCC5)cc4)cc3c2C1	-3	56*
COc1ccc(C2=NN3C(C2)c2cccc(OC)c2OC32CCCCC2)cc1OC (stereo not drawn)	-10	52*
Cc1ccc(C2C3CCCC=C3C(C#N)=C(N)C2(C#N)C#N)cc1 (stereo not drawn)	0	20
COc1ccc(-c2cnc(SCC#N)n2-c2ccccc2)cc1	2	34
Cc1ccc(C)c(N2CCN(C(=O)c3ccc4c(c3)N(C)C(=O)C3CCCCN43)CC2)c1 (stereo not drawn)	-1	94*
COc1cccc(C2=NC(C)(C)NC(c3ccccc3O)C2)c1 (stereo not drawn)	-3	65*
CCCn1cc(C2=CCN(S(=O)(=O)c3ccc(F)c(Cl)c3)CC2)c2cccnc21	0	10
Cc1noc(COC2CCCN(C(=O)CCc3c(C)noc3C)C2)n1 (stereo not drawn)	-3	-8
